According to PubChem BioAssay (Tox21):
Values joined by “and” are separate entries in the source; they are usually repeats but may differ in a detail not shown here. Equal values may be shown once. Records with an inconclusive call do not appear. Some structures have more than one record in an assay (separate samples or runs), and their calls can disagree. Active and inactive are the calls of the source. Unless noted, calls come from the whole dose curve. Peptide text beside a SMILES is read from it.

Tests used:
[1] = Nuclear factor erythroid 2-related factor 2/antioxidant responsive element (Nrf2/ARE) small molecule agonists: qHTS cell viability counter screen in human keratinocytes (AID 1919968; active = well fitted curve in the direction sought with a large enough effect in the repeat runs; an effect the other way counts as inactive or inconclusive; note: nearly all actives have a fitted effect of over 55% in size)
Method in brief: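 Seed 1,500 KeratinoSens cells per well, then incubate 5 h at 37 C/5% CO2. Add compounds in DMSO and incubate 23 h. Add CellTiter-Fluor, wait 1 h and read fluorescence.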

[2] = Nuclear factor erythroid 2-related factor 2/antioxidant responsive element (Nrf2/ARE) small molecule agonists: luciferase reporter gene qHTS assay in human keratinocytes (AID 1919969); note: nearly all actives have a fitted effect of over 35% in size; note: potency is the fitted concentration of half-maximal effect
[3] = molecular target: Gonadotropin-releasing hormone receptor (Homo sapiens) (UniProt P30968); assay: Human gonadotropin-releasing hormone receptor (GnRHR) small molecule agonists, calcium flux assay in GnRHR-HEK293 cells (AID 1920063); note: nearly all actives have a fitted effect of over 35% in size
Chain of Gonadotropin-releasing hormone receptor (Homo sapiens) (P30968 whole entry, looked up): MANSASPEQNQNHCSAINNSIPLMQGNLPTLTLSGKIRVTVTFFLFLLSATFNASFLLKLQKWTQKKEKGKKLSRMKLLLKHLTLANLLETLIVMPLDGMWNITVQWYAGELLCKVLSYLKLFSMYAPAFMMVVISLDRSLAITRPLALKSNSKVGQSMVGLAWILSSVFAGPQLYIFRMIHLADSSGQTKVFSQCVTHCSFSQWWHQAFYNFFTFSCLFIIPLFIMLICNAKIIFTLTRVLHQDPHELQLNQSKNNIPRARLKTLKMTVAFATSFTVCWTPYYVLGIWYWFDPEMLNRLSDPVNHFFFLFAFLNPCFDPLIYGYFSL
Method in brief: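 Cells: HEK293 stably expressing human GnRHR. Steps: overnight (18 h) culture, 1 h calcium dye loading at 37 C, compound addition, kinetic fluorescence read at 480/540 nm. Each compound tested at 15 concentrations in triplicate.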

[4] = G protein-coupled receptor (GPCR) small molecule agonists, calcium flux assay: HEK293 wild type cell line counter screen (AID 1920065)
Method in brief: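 Counter-screen of the Tox21 10K library for non-specific calcium release: dye-loaded cells received compounds in DMSO and were monitored by kinetic fluorescence (480/540 nm, 3 min). Fifteen concentrations, run in triplicate.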

[5] = p53 small molecule agonists, cell-based qHTS assay with rat liver microsomes (AID 1963578)
Method in brief: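 Cells carrying a p53 response element–beta-lactamase reporter were plated and rested 5 h, then dosed with compound in DMSO plus rat liver microsomes and NADPH, each at 0.5 mg/mL final. After 16 h at 37 C, LiveBLAzer substrate was added for 2 h.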

[6] = p53 small molecule agonists, cell-based qHTS assay with human liver microsomes: qHTS cell viability counter screen (AID 1963579); note: nearly all actives have a fitted effect of over 45% in size
Method in brief: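 Cytotoxicity counter screen: p53RE-bla, 4,000 cells/well; 5 h settle, 37 C/5% CO2; cpd + HLM 0.5 mg/mL + NADPH 0.5 mg/mL (final); 16 h, 37 C; CellTiter-Glo, 30 min RT, luminescence.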

[7] = p53 small molecule agonists, cell-based qHTS assay with rat liver microsomes: qHTS cell viability counter screen (AID 1963580); note: nearly all actives have a fitted effect of over 45% in size
Method in brief: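 p53RE-bla HCT-116 cells (4,000/well) rested 5 h at 37 C, then given Tox21 compounds in DMSO with rat liver microsomes (0.5 mg/mL final) plus NADPH (0.5 mg/mL final) for 16 h at 37 C. Viability read by CellTiter-Glo luminescence after 30 min at room temperature.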

[8] = p53 small molecule agonists, cell-based qHTS assay: qHTS cell viability counter screen (AID 1963581); note: nearly all actives have a fitted effect of over 45% in size
Method in brief: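 Cells: HCT-116 with p53 response element-driven beta-lactamase. Treatment: 16 h, 37 C, compounds in DMSO. Read: CellTiter-Glo luminescence after 30 min RT.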

[9] = p53 small molecule agonists, cell-based qHTS assay (AID 1963582; active = well fitted activation curve with a large enough effect in the signal ratio in the repeat runs, not every such curve was filed as active; the % refers to the signal ratio)
Method in brief: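 Quantitative HTS in p53RE-bla cells: after a 5 h settling period, compounds delivered in DMSO were left on cells for 16 h at 37 C, and reporter induction was measured as fluorescence following 2 h substrate loading.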

[10] = cAMP Responsive Elements (CRE) small molecule agonists, cell-based qHTS assay (AID 1963590)
Method in brief: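 Agonist mode qHTS in CRE-bla HEK 293T cells: compounds dosed from DMSO for 3 h at 37 C/5% CO2, followed by LiveBLAzer B/G FRET substrate for 2 h at room temperature.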

[11] = cAMP Responsive Elements (CRE) small molecule antagonists, cell-based qHTS assay (AID 1963591; active = well fitted inhibition curve with a large enough effect in the signal ratio in the repeat runs, not every such curve was filed as active; the % refers to the signal ratio)
Method in brief: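 Antagonist mode: test compounds are co-incubated with the adenylyl cyclase activator NKH477 (0.25 uM final) on CRE-bla HEK293T cells for 3 h at 37 °C, followed by LiveBLAzer substrate loading.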

[12] = molecular target: Beta-2 adrenergic receptor (Homo sapiens) (UniProt P07550); assay: Adrenergic beta2 receptor (ADRB2) small molecule antagonists, cell-based qHTS assay (AID 1963592); note: series mostly up to about 92 µM; nearly all actives have a fitted effect of over 50% in size
Chain of Beta-2 adrenergic receptor (Homo sapiens) (P07550 whole entry, looked up): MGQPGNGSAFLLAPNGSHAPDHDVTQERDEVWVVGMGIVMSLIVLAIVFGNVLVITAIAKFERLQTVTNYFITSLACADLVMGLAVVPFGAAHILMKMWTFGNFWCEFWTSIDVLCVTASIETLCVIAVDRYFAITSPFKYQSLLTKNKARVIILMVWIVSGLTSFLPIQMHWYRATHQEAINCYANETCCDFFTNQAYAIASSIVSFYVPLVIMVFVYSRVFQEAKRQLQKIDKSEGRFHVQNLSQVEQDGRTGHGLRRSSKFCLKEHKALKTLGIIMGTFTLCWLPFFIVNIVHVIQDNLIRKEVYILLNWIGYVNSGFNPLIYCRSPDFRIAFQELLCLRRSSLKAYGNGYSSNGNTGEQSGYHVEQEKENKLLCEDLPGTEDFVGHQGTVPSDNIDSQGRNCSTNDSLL
Method in brief: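 Cells (CHO, stable ADRB2 overexpression) incubated 18-20hr at 37C; compounds added from DMSO; agonist mix (1nM isoproterenol, 100uM IBMX, 25uM Ro-20-1724) added; 0.5hr RT; d2-cAMP and anti-cAMP-cryptate added; 1hr RT; 665/615 nm read.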

[13] = molecular target: D(2) dopamine receptor (Homo sapiens) (UniProt P14416); assay: Dopamine D2 receptor (DRD2) small molecule agonists, cell-based qHTS assay (AID 1963594); note: nearly all actives have a fitted effect of over 35% in size
Chain of D(2) dopamine receptor (Homo sapiens) (P14416 whole entry, looked up): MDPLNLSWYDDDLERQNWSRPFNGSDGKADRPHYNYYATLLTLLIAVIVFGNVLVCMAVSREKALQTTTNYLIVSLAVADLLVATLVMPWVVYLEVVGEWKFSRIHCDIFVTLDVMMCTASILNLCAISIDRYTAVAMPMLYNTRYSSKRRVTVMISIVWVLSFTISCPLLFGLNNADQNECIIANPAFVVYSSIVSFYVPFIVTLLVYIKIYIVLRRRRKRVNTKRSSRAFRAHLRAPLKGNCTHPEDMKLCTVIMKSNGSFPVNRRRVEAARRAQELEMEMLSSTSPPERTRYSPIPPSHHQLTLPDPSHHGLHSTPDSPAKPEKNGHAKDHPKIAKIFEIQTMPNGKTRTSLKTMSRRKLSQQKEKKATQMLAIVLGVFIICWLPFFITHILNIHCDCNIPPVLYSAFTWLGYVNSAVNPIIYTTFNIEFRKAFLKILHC
Method in brief: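 HEK293 cells stably expressing DRD2 were cultured 24 h at 37 C, then given Ro20-1724 (0.1 mM final) and compounds for 10 min at room temperature. NKH477 (200nM) was then added for 30 min. cAMP was read by HTRF.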

[14] = molecular target: D(2) dopamine receptor (Homo sapiens) (UniProt P14416); assay: Dopamine D2 receptor (DRD2) small molecule antagonists, cell-based qHTS assay (AID 1963595; active = well fitted inhibition curve with a large enough effect in the signal ratio in the repeat runs, with a control signal flat; the % refers to the signal ratio)
Method in brief: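 Stable D2 receptor HEK293 line, 24 h after seeding. Compound preincubated 10 min, then quinpirole (12 nM) with forskolin analogue NKH477 (200 nM), 30 min, room temperature. Detection by time-resolved FRET of cAMP.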

[15] = molecular target: 5-hydroxytryptamine receptor 2A (Homo sapiens) (UniProt P28223); assay: 5-hydroxytryptamine receptor 2A (HTR2A) small molecule agonists, cell-based qHTS assay (AID 1963587); note: nearly all actives have a fitted effect of over 30% in size
Chain of 5-hydroxytryptamine receptor 2A (Homo sapiens) (P28223 whole entry, looked up): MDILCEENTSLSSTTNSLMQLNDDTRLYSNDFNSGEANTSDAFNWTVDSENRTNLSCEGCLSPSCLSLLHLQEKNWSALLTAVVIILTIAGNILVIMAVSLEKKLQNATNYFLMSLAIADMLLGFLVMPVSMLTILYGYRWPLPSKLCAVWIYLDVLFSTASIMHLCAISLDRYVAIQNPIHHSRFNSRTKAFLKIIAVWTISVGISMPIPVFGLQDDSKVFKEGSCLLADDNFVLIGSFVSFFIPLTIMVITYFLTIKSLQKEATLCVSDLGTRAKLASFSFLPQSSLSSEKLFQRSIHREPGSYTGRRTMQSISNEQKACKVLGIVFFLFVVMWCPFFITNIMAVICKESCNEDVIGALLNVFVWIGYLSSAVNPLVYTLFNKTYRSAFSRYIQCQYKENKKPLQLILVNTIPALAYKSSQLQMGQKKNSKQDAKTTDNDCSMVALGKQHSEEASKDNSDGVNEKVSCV
Method in brief: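 HTR2A-CHO cells, plated 18 h at 37 C/5% CO2, dye-loaded 1 h at 37 C; compounds in DMSO added by pin tool (agonist mode). Intracellular calcium flux read as kinetic fluorescence on FDSS over 2 min at 1 s intervals.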

[16] = molecular target: Muscarinic acetylcholine receptor M1 (Homo sapiens) (UniProt P11229); assay: Cholinergic receptor muscarinic 1 (CHRM1) small molecule antagonists, cell-based qHTS assay (AID 1963588); note: nearly all actives have a fitted effect of over 40% in size
Chain of Muscarinic acetylcholine receptor M1 (Homo sapiens) (P11229 whole entry, looked up): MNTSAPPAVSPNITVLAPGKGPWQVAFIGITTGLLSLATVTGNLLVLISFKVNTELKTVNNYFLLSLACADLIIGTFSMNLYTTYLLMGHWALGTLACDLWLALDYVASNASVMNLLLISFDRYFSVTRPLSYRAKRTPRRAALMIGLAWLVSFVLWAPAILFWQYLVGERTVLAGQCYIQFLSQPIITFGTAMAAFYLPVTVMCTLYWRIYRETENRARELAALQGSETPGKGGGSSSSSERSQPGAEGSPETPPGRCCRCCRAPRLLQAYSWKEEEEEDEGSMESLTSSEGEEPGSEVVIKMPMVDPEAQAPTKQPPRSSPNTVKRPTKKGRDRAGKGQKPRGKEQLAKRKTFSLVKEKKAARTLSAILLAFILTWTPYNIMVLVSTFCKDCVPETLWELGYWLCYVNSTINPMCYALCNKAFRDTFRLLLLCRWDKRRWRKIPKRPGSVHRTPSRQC
Method in brief: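 CHRM1-CHO calcium-flux assay, antagonist mode. Cells were seeded 18 h, dye-loaded 1 h at 37 C and given compound for 5 min at RT, then acetylcholine was added at 50nM. FDSS fluorescence was read 3 min; 15 concentrations, three runs.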

[17] = molecular target: Muscarinic acetylcholine receptor M1 (Homo sapiens) (UniProt P11229); assay: Cholinergic receptor muscarinic 1 (CHRM1) small molecule agonists, cell-based qHTS assay (AID 1963589); note: nearly all actives have a fitted effect of over 35% in size
Method in brief: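 Agonist-mode qHTS in CHO cells stably carrying human muscarinic M1. Intracellular calcium is tracked by fluorescence every second after compound transfer; each compound runs at 15 concentrations in three independent runs.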

[18] = molecular target: 5-hydroxytryptamine receptor 2A (Homo sapiens) (UniProt P28223); assay: 5-hydroxytryptamine receptor 2A (HTR2A) small molecule antagonists, cell-based qHTS assay (AID 1963586); note: nearly all actives have a fitted effect of over 45% in size
Method in brief: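 Antagonist-mode intracellular calcium assay: DOI (4 nM) added after 5 min compound pre-incubation at room temperature to dye-loaded HTR2A-CHO cells. Fluorescence followed for 3 min, sampled every second.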

[19] = molecular target: Beta-2 adrenergic receptor (Homo sapiens) (UniProt P07550); assay: Adrenergic beta2 receptor (ADRB2) small molecule agonists, cell-based qHTS assay (AID 1963593);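 note: CHO cells stably overexpressing human ADRB2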
Method in brief: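 CHO cells stably over-expressing ADRB2 were plated overnight at 37C, then dosed with compounds plus a stimulation mix containing 100uM IBMX and 25uM Ro-20-1724 for 0.5hr at room temperature. cAMP was measured by HTRF competition, 1hr.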

[20] = molecular target: KiSS-1 receptor (Homo sapiens) (UniProt Q969F8); assay: Human kisspeptin (KISS1R) small molecule agonists, calcium flux assay in KISS1R-HEK293 cells (AID 1920064; active = well fitted curve in the direction sought with a large enough effect in the repeat runs; an effect the other way counts as inactive or inconclusive)
Chain of KiSS-1 receptor (Homo sapiens) (Q969F8 whole entry, looked up): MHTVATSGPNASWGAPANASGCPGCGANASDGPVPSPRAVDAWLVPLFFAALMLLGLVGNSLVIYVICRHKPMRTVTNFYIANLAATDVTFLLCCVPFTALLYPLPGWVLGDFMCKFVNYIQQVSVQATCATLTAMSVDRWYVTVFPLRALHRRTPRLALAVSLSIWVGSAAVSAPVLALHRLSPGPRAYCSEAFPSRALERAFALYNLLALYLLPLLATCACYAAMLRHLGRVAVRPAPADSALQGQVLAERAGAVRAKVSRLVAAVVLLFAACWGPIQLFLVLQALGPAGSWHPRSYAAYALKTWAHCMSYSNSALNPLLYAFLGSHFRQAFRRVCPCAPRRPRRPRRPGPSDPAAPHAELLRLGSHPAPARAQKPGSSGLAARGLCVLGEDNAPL
Method in brief: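 Cells plated and incubated 18 h; dye added, 1 h at 37 C; compounds in DMSO pinned in; signal read at 480/540 nm every second for 3 min. Each compound tested at 15 concentrations in triplicate.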

Measured: Potency

CC(C)=CCC/C(C)=C/CO
not listed: [15] | [16] | [17] | [18] | [19] | [20]
inactive: all other assays above

CNC[C@H](O)[C@@H](O)[C@H](O)[C@H](O)CO
not listed: [12] | [18] | [19] | [20]
inactive: all other assays above

C#CCN(C)Cc1ccccc1
not listed: [13] | [20]
inactive: all other assays above

O=c1[nH]nnc2ccccc12
not listed: [15] | [19] | [20]
inactive: all other assays above

NC(N)=NC(N)=NCCc1ccccc1
not listed: [9] | [19] | [20]
inactive: all other assays above

O=C(OCC1CCC2OC2C1)C1CCC2OC2C1 (configuration not stated)
not listed: [19] | [20]
inactive: all other assays above

CC(C)CC(=O)CC(C)C
not listed: [12] | [19] | [20]
inactive: all other assays above

CC(=O)CC/C=C(\C)CCC=C(C)C
not listed: [18] | [20]
inactive: all other assays above

CC(=O)Nc1c(I)c(NC(C)=O)c(I)c(C(=O)O)c1I
inactive: [1] | [2] | [3] | [20] | [6] | [7] | [8] | [10] | [11] | [13] | [14]

O=C(O)c1ccc(O)cc1
not listed: [20]
inactive: all other assays above

C[C@](N)(Cc1ccc(O)c(O)c1)C(=O)O
not listed: [15] | [16] | [17] | [18] | [19] | [20]
inactive: all other assays above

CCCOC(=O)c1ccccc1
not listed: [16] | [19] | [20]
inactive: all other assays above

COC(=O)[C@H](Cc1ccccc1)NC(=O)[C@@H](N)CC(=O)O (H-Asp-Phe-OMe)
not listed: [20]
inactive: all other assays above

CCCCCCCCCCCCCCCC(=O)OC(C)C
not listed: [19] | [20]
inactive: all other assays above

NCCS(=O)(=O)O
not listed: [13] | [17] | [20]
inactive: all other assays above

COc1ccc2[nH]cc(CCNC(C)=O)c2c1
not listed: [12] | [15] | [16] | [17] | [18] | [20]
inactive: all other assays above

CC(=O)CC(C)(C)O
not listed: [4] | [7] | [13] | [18] | [19]
inactive: all other assays above

Fc1ccc(Br)cc1
not listed: [20]
inactive: all other assays above

C=C(C)CNCC
not listed: [4] | [7] | [15]
inactive: all other assays above

O=C(O)c1ccccc1C(=O)O
not listed: [4] | [6]
inactive: all other assays above

Cc1nnc(NS(=O)(=O)c2ccc(N)cc2)s1
not listed: [4] | [6] | [14] | [15] | [16] | [17] | [18]
inactive: all other assays above

O=C(O)CCCCC1CCSS1 (configuration not stated)
5.44 µM (active) and inactive: [2]
not listed: [4] | [8] | [11] | [15] | [16] | [17] | [18]
inactive: all other assays above

CCCCCCCCCCC(CO)CCCCCCCC (configuration not stated)
not listed: [9] | [12] | [19] | [20]
inactive: all other assays above

CC(=O)Oc1ccc(C(c2ccc(OC(C)=O)cc2)c2ccccn2)cc1
active: [2] 121 nM and 841 nM
inactive: [1] | [3] | [20] | [5] | [6] | [7] | [8] | [12] | [19] | [13]

C[Si](O[Si](C)(C)C)O[Si](C)(C)C
not listed: [4] | [9] | [10] | [16]
inactive: all other assays above
